We go through 86 sequences from the supplement of paper PMC3334620.

The full ranking holds about 33,000 sequences; the median of “E-score (-0.5 to 0.5)” is about -0.0014, and the highest 2% start at about 0.25. Only a selection was taken, and the highest values are over-represented in it overall.

In the assay the target is T1, Cad1 (UniProt P24813).
T1 sequence: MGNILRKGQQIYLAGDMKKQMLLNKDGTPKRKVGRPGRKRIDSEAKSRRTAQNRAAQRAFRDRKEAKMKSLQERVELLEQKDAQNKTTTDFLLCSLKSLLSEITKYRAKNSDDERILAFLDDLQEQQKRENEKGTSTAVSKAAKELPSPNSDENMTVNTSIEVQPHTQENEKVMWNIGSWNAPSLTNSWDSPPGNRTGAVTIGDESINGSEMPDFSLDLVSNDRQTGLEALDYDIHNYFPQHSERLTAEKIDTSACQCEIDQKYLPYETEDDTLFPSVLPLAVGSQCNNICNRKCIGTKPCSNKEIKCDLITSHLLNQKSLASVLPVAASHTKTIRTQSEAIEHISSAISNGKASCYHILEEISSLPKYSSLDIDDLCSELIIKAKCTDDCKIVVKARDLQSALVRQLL
The assay can be described thus: PBM E-score (8-mer binding enrichment) (E-score (-0.5 to 0.5)); higher = stronger / more preferred TF binding. Particulars: protein concentration: 100 nM; construct: GST-full length. Here is the method:
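Universal 'all 10-mer' protein binding microarrays (Agilent AMADID 015681) probed with GST-tagged S. cerevisiae TFs (full-length or DBD) made by in vitro transcription/translation (PURExpress), about 100-200 nM. Bound TF was detected with fluorescent anti-GST. Each ungapped 8-mer (which stands for itself and its reverse complement) is scored by the PBM enrichment score (E-score), a modified Wilcoxon-Mann-Whitney statistic from -0.5 to +0.5, computed with the Universal PBM Analysis Suite. Scale: above 0.35 generally sequence-specific binding.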
With ATCAGCAT, the “PBM E-score” value is 0.192.
Regarding AGTTCAGA, the “PBM E-score” value is -0.104.
Next, ATGTCGAC: 0.276; ACCCGCAC: 0.0284.
The same measure for AGCGAAAT: -0.184; for TCAACGAA: 0.0907.
Next, ATGGGGGC: -0.349; CGACAGTC: -0.12.
For the sequence GCTTATTA, the “PBM E-score” value was 0.369.
Next, CAATACCG: -0.0276; CTTATCAC: 0.0836.
The same measure for CACCTAAA: 0.0285; for ACAACCAC: 0.056; for ACACAGAT: 0.0606.
Regarding ACGGGTCT, the “PBM E-score” value is -0.252.
Next, AGTACGCG: 0.26; TAATATGA: 0.133.
On to AGTAATAC, for which the “PBM E-score” value came to 0.21.
The same measure for ATACGCAA: 0.119; for CAAACACG: 0.126.
The same measure for GAATCGTA: 0.0597; for ACCGCGGA: 0.207; for GATACACC: 0.257.
The same measure for CTCATTCA: 0.0583.
Regarding AGTTGAGA, the “PBM E-score” value came out at -0.0203.
The same measure for ATGTGCCC: -0.071; for ACGGGATC: -0.0506.
For the sequence AAAATTCA, the “PBM E-score” value came out at 0.284.
Next, AGCGGATA: -0.0234; ATCACCAC: 0.245.
The same measure for GGGTCGTA: -0.236; for GGAAATCA: 0.0778; for TCACGTGA: 0.125.
Next, GGCCTTGA: 0.0013; CATAATCA: 0.175.
On to AGGGGACG, for which the “PBM E-score” value turned out to be -0.189.
The same measure for ATTTGTCC: 0.253.
The same measure for ATAAAACA: 0.0107.
Next, GACTAGTA: -0.117; ATCAGCAA: 0.122; TCTGACAA: 0.25.
On to TACGCTGA, for which the “PBM E-score” value stood at 0.275.
Next, AGTAATTC: 0.23.
The same measure for CAACTGTG: -0.031; for AGAGTATC: -0.0123.
Next, AGCGCTGG: 0.191.
On to AATAATTA, for which the “PBM E-score” value came to 0.336.
On to CCAATTGG, for which the “PBM E-score” value was found to be 0.263.
Next, CTCGATTC: 0.0642; AATTATCC: 0.0534.
Next, CAACCGCC: -0.23; CGCACACC: 0.0191.
The same measure for AATTAGGG: -0.172.
GCATTCAA: the “PBM E-score” value was found to be 0.0687.
Consider ATCGCGCG, for which the “PBM E-score” value worked out at 0.282.
The same measure for ACCCAAGT: -0.0625; for CAGACAAC: 0.0003; for GAAGATTA: 0.181.
The same measure for GTTAGCAA: 0.0595.
The same measure for ATGGCCAG: 0.273.
With ACGCTGAC, the “PBM E-score” value was 0.3.
The same measure for CCAGCTAA: -0.0477; for ACTGATTC: -0.0134; for AATATCCG: 0.265.
Consider TAACACTA, for which the “PBM E-score” value is 0.265.
Next, ACTGACAC: -0.0887; CTCAACGA: -0.0873; CTATCGTA: -0.0798.
Consider CCTCCTTC, for which the “PBM E-score” value is -0.165.
Next, CATTCGTC: 0.0375; AATGCGCG: 0.305; GCACCAAA: -0.0001.
Next, AGGTAAAC: 0.105; CATTAATG: 0.198; GGCGCGTA: -0.0178.
With TGCACTAA, the “PBM E-score” value was determined as 0.32.
Next, ATTGGTAA: 0.257; GATTAGTA: 0.31; AAGCGCTG: 0.212.
Next, GAACCTGC: -0.018; GATTTCGA: -0.0223.
Next, CTGCGCGA: 0.13; ACGCATGG: -0.215.
With CCAAATCA, the “PBM E-score” value was -0.041.
The same measure for AATTCCAT: 0.0643; for ACAGCATG: -0.053.
